Most compounds without a hit are left out; they make up all but 0.77% or so of the library.
PKM2 activator: qHTS Assay for Activators of Human Muscle isoform 2 Pyruvate Kinase; purified PKM2, Kinase-Glo ATP luminescence, activation; response scale: 0% is enzyme alone, no compound; Potency, µM (series often up to 57.5 µM), inactives show top-dose activation, hits mostly activators; 260,000 tested, 0.34% active; also: potency is read from the fitted curve at half-maximal effect; % is scaled to controls: 0 for no effect and ±100 for the full control effect; nearly all actives have a fitted effect of over 55% in size
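Purified hPK-M2 (>95% pure) converted ADP (0.1 mM final) to ATP with 0.5 mM PEP in 50 mM imidazole pH7.2, KCl, MgCl2, Tween 20, BSA; 1 h at room temperature. ATP detected by Kinase-Glo luminescence.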
IL-2 act: qHTS of IL-2 Activators; activation, % (series mostly up to about 46 µM); IL-2 activation reporter assay, cell-based qHTS; stimulated with anti-CD3/CD4/CD28 beads; in transgenic mouse T cells; AID 652025, 2013; 360,000 tested, 0.065% active; in the data active = activation above about 50%; inconclusive = mostly about 30% to 49%; also: 0% is about no effect
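Screening format: compound pinned onto unstimulated transgenic mouse T cells, 60 min incubation, then anti-CD3/anti-CD4/anti-CD28 bead stimulation for 18 hours at 37 degrees C, followed by EGFP and DsRed detection.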
Vif-APOBEC3G blk: qHTS for Inhibitors of Vif-A3G Interactions: qHTS; DNA dC->dU-editing enzyme APOBEC-3G (Homo sapiens), Q9HC16; HeLa A3G-eYFP + Vif (tagged APOBEC3G with the HIV-1 protein that degrades it), YFP fluorescence, overnight; Potency, µM (top dose mostly 46.1 µM), for inactives: top-dose activity, negative = active, usual class: inhibitors; 410,000 tested, 0.076% active; also: potency is read from the fitted curve at half-maximal effect; % is scaled to controls: 0 for no effect and ±100 for the full control effect; nearly all actives have a fitted effect of over 60% in size
Target sequence (Q9HC16 whole entry, looked up): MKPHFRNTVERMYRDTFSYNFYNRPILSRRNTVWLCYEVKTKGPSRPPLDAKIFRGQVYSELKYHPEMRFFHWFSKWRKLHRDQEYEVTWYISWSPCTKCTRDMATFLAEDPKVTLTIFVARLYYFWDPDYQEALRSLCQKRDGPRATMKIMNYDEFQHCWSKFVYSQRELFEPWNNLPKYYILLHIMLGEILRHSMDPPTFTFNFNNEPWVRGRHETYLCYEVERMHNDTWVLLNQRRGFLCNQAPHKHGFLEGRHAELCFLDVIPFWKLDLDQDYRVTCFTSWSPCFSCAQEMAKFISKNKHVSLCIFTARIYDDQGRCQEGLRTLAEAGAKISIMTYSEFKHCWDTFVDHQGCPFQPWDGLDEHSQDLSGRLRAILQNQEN
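HeLa cells stably expressing Vif and C-terminally eYFP-tagged A3G, seeded overnight at 37 deg C, then exposed to compound by pintool overnight at 37 deg C. Rise in yellow fluorescence (Ex 488/Em 500-530, Acumen) marks blocked Vif-driven A3G degradation.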
RGS12 GoLoco inh: qHTS Assay for Inhibitors of RGS12 GoLoco Motif Activity (Red Fluorophore). Guanine nucleotide-binding protein G(i) subunit alpha-1 (Homo sapiens), P63096. Gai1:RGS12 GoLoco peptide FP, rhodamine, 10 min. Potency, µM (highest dose often 61.6 µM), without a hit: top-dose activity, negative = inhibition, hits mostly inhibitors. 230,000 tested, 0.44% active. AID 880, 2007; active = well fitted inhibition curve with a large enough effect, not every such curve was filed as active; inactive = no such curve, though single readings can be large or run the other way; also: potency is read from the fitted curve at half-maximal effect; % is scaled to controls: 0 for no effect and ±100 for the full control effect; nearly all actives have a fitted effect of over 30% in size
Target sequence (P63096 whole entry, looked up): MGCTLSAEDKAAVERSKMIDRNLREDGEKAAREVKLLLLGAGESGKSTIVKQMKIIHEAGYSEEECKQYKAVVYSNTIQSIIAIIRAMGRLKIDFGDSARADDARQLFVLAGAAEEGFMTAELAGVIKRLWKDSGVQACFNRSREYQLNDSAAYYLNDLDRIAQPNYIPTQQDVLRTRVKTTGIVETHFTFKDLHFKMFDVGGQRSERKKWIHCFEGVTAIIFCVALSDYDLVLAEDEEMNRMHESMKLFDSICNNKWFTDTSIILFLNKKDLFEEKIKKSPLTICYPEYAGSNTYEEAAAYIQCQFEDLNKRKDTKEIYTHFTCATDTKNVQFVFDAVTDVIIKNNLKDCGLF
GCN5L2 inh: qHTS Assay for Inhibitors of GCN5L2; Histone acetyltransferase KAT2A (Homo sapiens), Q92830; GCN5L2 HAT assay, ThioGlo1 CoA-SH fluorescence; Potency, µM (doses to about 58.9 µM), without a hit: at the top dose activity change, negative = inhibition, usual class: inhibitors; 390,000 tested, 0.21% active; AID 504327, 2011; also: potency is read from the fitted curve at half-maximal effect; % is scaled to controls: 0 for no effect and ±100 for the full control effect
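GCN5L2 (20nM final) in 50mM HEPES, 0.1mM EDTA pH 7.5, 0.01% Tween-20 was preincubated 15 min at room temperature with compound, then given ThioGlo1 (50uM), H3(1-25) peptide (75uM) and acetyl-CoA (70uM); CoA-thiol fluorescence (Ex340/Em540) was read at 0 and 20 min.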
Vif-A3F inh: qHTS for Inhibitors of Vif-A3F Interactions: qHTS. HeLa A3F-eYFP + Vif (tagged APOBEC3F with the HIV-1 protein that degrades it), YFP fluorescence increase. Potency, µM (series often up to 46.1 µM), for inactives: at the highest dose activity, negative = active. 390,000 tested, 0.2% active; also: potency is read from the fitted curve at half-maximal effect; % of control where 0% means no effect; nearly all actives have a fitted effect of over 65% in size
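HeLa cells stably expressing A3F-eYFP plus Vif, plated and incubated overnight at 37 deg C, then exposed to compounds overnight at 37 deg C. Blocked degradation read as raised yellow fluorescence (Ex 488/Em 500-530).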
An asterisk follows results filed as active; ! = a repeat was not active; [ ] = another dose, or the depositor's remark. Unless noted, calls follow the shape of the dose curve; as a rule, active = well fitted curve in the direction sought with a large enough effect; inconclusive = small, poorly fitted or top-dose-only effect, or another doubt; inactive = no such curve, though single readings can be large; an effect the other way counts as inactive or inconclusive.

CCN1/C(=C/c2cc[n+](CCCS(=O)(=O)[O-])c3ccccc23)Sc2ccccc21 was read as PKM2 activator -5%, IL-2 act 226*, Vif-APOBEC3G blk inconclusive, RGS12 GoLoco inh 24%, GCN5L2 inh -9% and Vif-A3F inh inconclusive.
Cn1ncc(Cl)c1C(=O)N1CCC(Cc2ccccc2)CC1 was read as PKM2 activator 22µM*, IL-2 act -6, Vif-APOBEC3G blk 0%, GCN5L2 inh -5% and Vif-A3F inh 2%.
`COc1cccc(NC(=O)CN(c2ccc([N+](=O)[O-])cc2)S(=O)(=O)c2ccccc2)c1` gave PKM2 activator 4µM*, IL-2 act 0, Vif-APOBEC3G blk -1%, RGS12 GoLoco inh -1%, GCN5L2 inh -7% and Vif-A3F inh 2%.
For CC(=O)/C(N=Nc1cc(C)ccc1O)=C(\C)O the results were PKM2 activator -2%, IL-2 act 0, Vif-APOBEC3G blk inconclusive, RGS12 GoLoco inh 62%, GCN5L2 inh -3% and Vif-A3F inh 25µM*.
For COc1cccc(NC(=O)CN(C)C(=O)c2ccccc2Sc2ccccc2C#N)c1 the results were IL-2 act 2, Vif-APOBEC3G blk -5%, GCN5L2 inh -5% and Vif-A3F inh 1%.
O=Nc1c(O)[nH]c2ccc(F)cc12 was read as PKM2 activator 19%, IL-2 act -2, Vif-APOBEC3G blk -7%, RGS12 GoLoco inh 18%, GCN5L2 inh -14% and Vif-A3F inh 17%.
Screening COC(=O)c1c(-c2cccnc2)csc1NC(=O)c1ccc2c(c1)OCO2 returned PKM2 activator 3%, IL-2 act 0, Vif-APOBEC3G blk -20%, GCN5L2 inh -5% and Vif-A3F inh 10µM*.
`CCCn1c(O)c(/C=C2\C=NN=C2c2ccccc2)sc1=S` gave PKM2 activator -7%, IL-2 act 0, Vif-APOBEC3G blk -9%, RGS12 GoLoco inh 7%, GCN5L2 inh 2.2µM* and Vif-A3F inh -2%.
CC(C)C(NS(=O)(=O)c1cccs1)C(=O)N(C)Cc1ccccc1 (centres undefined) was read as PKM2 activator 8%, IL-2 act 1, Vif-APOBEC3G blk -3%, RGS12 GoLoco inh 2%, GCN5L2 inh -2% and Vif-A3F inh -4%.
CCN(CC)C(=O)c1cc2c(=O)n3ccccc3nc2s1 was read as PKM2 activator -6%, IL-2 act -1, Vif-APOBEC3G blk -4%, RGS12 GoLoco inh -2%, GCN5L2 inh -10% and Vif-A3F inh 2%.
`CCN1/C(=C/c2ccc3cc(C)ccc3[n+]2CC)Sc2ccccc21` gave PKM2 activator -70%, IL-2 act 90*, Vif-APOBEC3G blk -8%, RGS12 GoLoco inh 37%, GCN5L2 inh -18% and Vif-A3F inh -172%.
C=CCn1c(O)c(/C=C2\C=NN=C2c2ccccc2)sc1=S was read as PKM2 activator 5%, IL-2 act -5, Vif-APOBEC3G blk -9%, RGS12 GoLoco inh 3%, GCN5L2 inh inconclusive and Vif-A3F inh 9%.
Screening CCCn1c(NCc2cccc(OC)c2O)nc2ccccc21 returned PKM2 activator 25µM*, IL-2 act 0, Vif-APOBEC3G blk 1%, RGS12 GoLoco inh -21%, GCN5L2 inh 0% and Vif-A3F inh 8%.
Screening O=[N+]([O-])c1ccc(Cl)c2c1C1C=CCC1C(c1ccccn1)N2 (centres undefined) returned PKM2 activator -28%, IL-2 act 5, Vif-APOBEC3G blk -13%, RGS12 GoLoco inh -2%, GCN5L2 inh -10% and Vif-A3F inh 7%.
Cc1ccc(CNC(=O)Cn2ccc3cc(S(=O)(=O)N4CCCC4)ccc32)o1 was read as PKM2 activator 16µM*, IL-2 act -1, Vif-APOBEC3G blk -7%, GCN5L2 inh -2% and Vif-A3F inh -13%.
Screening CC(=O)c1ccc(-c2cnc3c(NC=O)cc(-c4ccc(C(=O)NC5CC5)cc4)cn23)cc1 returned IL-2 act -1 and Vif-APOBEC3G blk -7%.
CCCn1c(COc2ccccc2OC)nc2ccccc21 was read as PKM2 activator 16µM*, IL-2 act -4, Vif-APOBEC3G blk -5%, GCN5L2 inh -7% and Vif-A3F inh 0%.
Screening Cc1ccc(-c2ccc(/C=C3\SC(N4CCOCC4)=NC3=O)o2)cc1 returned PKM2 activator 2%, IL-2 act -1, Vif-APOBEC3G blk -1%, RGS12 GoLoco inh -2%, GCN5L2 inh -11% and Vif-A3F inh -11%.
For Nn1c(SCC(=O)Nc2ccc3c(c2)OCCO3)nnc1-c1cccnc1 the results were PKM2 activator -2%, IL-2 act -2, Vif-APOBEC3G blk -1%, GCN5L2 inh 0% and Vif-A3F inh 9%.
For CC[n+]1ccccc1/C=C1\Sc2ccc(C)cc2N1C the results were IL-2 act -1, Vif-APOBEC3G blk inconclusive, GCN5L2 inh -2% and Vif-A3F inh 22µM*.
O=C(O)C(Cc1ccccc1)N1C(=O)/C(=C/C=C/c2ccco2)SC1=S (centres undefined) was read as PKM2 activator 0%, IL-2 act 1, Vif-APOBEC3G blk 3%, RGS12 GoLoco inh 58%, GCN5L2 inh 8.9µM* and Vif-A3F inh -5%.
For Cc1ccc(S(=O)(=O)c2cc(O)ccc2O)cc1C the results were PKM2 activator 16µM*, IL-2 act -1, Vif-APOBEC3G blk -1%, RGS12 GoLoco inh -5%, GCN5L2 inh -1% and Vif-A3F inh -10%.
COc1ccc(S(=O)(=O)Nc2ccc(F)c(Cl)c2)cc1OC was read as PKM2 activator 16µM*, IL-2 act 0, Vif-APOBEC3G blk -1%, RGS12 GoLoco inh -9%, GCN5L2 inh -7% and Vif-A3F inh -10%.
Screening Cc1cn2c(=O)cc(COc3ccc(NC(=O)COc4ccccc4)cc3)nc2s1 returned Vif-APOBEC3G blk 3%, GCN5L2 inh -5% and Vif-A3F inh 1%.
Cn1cc(C=O)c2cc(F)ccc21 was read as PKM2 activator -10%, IL-2 act 2, Vif-APOBEC3G blk 0%, RGS12 GoLoco inh 8%, GCN5L2 inh -4% and Vif-A3F inh 3%.
`CC(=O)c1cccc(NC(=O)/C=C/c2ccc([N+](=O)[O-])s2)c1` gave PKM2 activator 12%, IL-2 act 1, Vif-APOBEC3G blk inconclusive, RGS12 GoLoco inh 3%, GCN5L2 inh -3% and Vif-A3F inh inconclusive.
Screening COc1ccc2nc3ccccc3nc2c1NC(=O)c1ccc(Cl)cc1Cl returned PKM2 activator 0%, IL-2 act 0, Vif-APOBEC3G blk 4µM*, RGS12 GoLoco inh -12%, GCN5L2 inh -6% and Vif-A3F inh inconclusive.

Screens deposited in PubChem BioAssay by National Center for Advancing Translational Sciences (NCATS).
